Screens deposited in PubChem by National Center for Advancing Translational Sciences (NCATS).
CHX counter – Cycloheximide Counterscreen for Small Molecule Inhibitors of Shiga Toxin; cell reporter, cycloheximide protein synthesis inhibition counterscreen; AID 2314, 2010; max response, %; hit rate 12% among 300,000; in the data active = max response mostly above about 13%, no sharp cut-off; inactive = mostly below about 14%; also: read at 38.3 µM for the half of the compounds with a filed dose; 0% is about no effect
Lassa entry inh – qHTS for Inhibitors of binding or entry into cells for Lassa Virus; Lassa virus pseudotype entry inhibition, cell reporter; Potency, µM (highest dose often 37.9 µM), without a hit: at the top dose activity change, negative = inhibition, usual class: inhibitors; hit rate 1.2% among 300,000; calls by dose curve; tested in HEK293 cells; also: potency is read from the fitted curve at half-maximal effect; % is scaled to controls: 0 for no effect and ±100 for the full control effect; nearly all actives have a fitted effect of over 50% in size
Marburg entry inh – qHTS for inhibitors of binding or entry into cells for Marburg Virus; Marburg virus pseudotyped entry inhibition, cell reporter; hit rate 1.8% among 300,000; Potency, µM (series often up to 37.8 µM), for inactives: top-dose activity change, negative = inhibition, actives largely listed as inhibitors; calls by dose curve; tested in HEK293 cells; also: potency is read from the fitted curve at half-maximal effect; % is scaled to controls: 0 for no effect and ±100 for the full control effect
Shiga toxin inh – A qHTS for Small Molecule Inhibitors of Shiga Toxin. Vero cells, Shiga toxin protein synthesis inhibition reporter. inhibition, % at 38.7 µM. hit rate 9.2% among 290,000. AID 2315, 2010; in the data active = inhibition mostly above about 28%, no sharp cut-off; inactive = mostly below about 43%; also: 0% is about no effect
* = called active by the depositor; ? = inconclusive; / = not tested or not shown; + = active, no number; ! = a repeat was not active; [ ] = another dose, or the depositor's remark. An excerpt weighted towards active compounds, which were near 12% of everything screened.

SMILES | CHX counter | Lassa entry inh | Marburg entry inh | Shiga toxin inh
O=C(Nc1ccc(-c2nc3ccc(NC(=O)c4cccs4)cc3[nH]2)cc1)c1cccs1 | -2 | ? | ? | -24
Cc1c(C(=O)Nc2ccc(Cl)cn2)oc2ccccc12 | 7 | 21% | ? | 18
O=C(O)/C=C/c1ccccc1[N+](=O)[O-] | -1 | -5%[46.1 µM] | 3%[46.1 µM] | -4
COc1ccc(C2=NOC3(CC(=O)N(c4ccc(F)cc4)C3=O)C2)cc1 (stereo unspecified) | -2 | -21%[46.1 µM] | 7%[46.1 µM] | 2
O=C(NCCSCc1cccc(Cl)c1)C1CCN(S(=O)(=O)Cc2ccccc2)CC1 | / | 16%[46.1 µM] | 10%[46.1 µM] | /
COC(=O)CSc1nc(NC(C)C)nc(N(C)C)n1 | 12 | 0%[46.1 µM] | 0%[46.1 µM] | 14
CC(=O)Nc1ccc(C2=NNC(=Nc3cccc(S(=O)(=O)N(C)C)c3)SC2)cc1 | -2 | / | / | -8
Cc1ccc(C(=O)Nc2ccc(Cl)cc2C)c(Cl)c1 | 27* | -22% | -27%[46.1 µM] | 100*
Cc1cc(=O)[nH]c(N/N=C/c2c(C)nn(-c3ccccc3)c2Cl)n1 | 7 | -2%[46.1 µM] | ? | 26
COc1ccc(/C=N/NS(=O)(=O)c2ccccc2)cc1OC(=O)c1ccc(C)cc1 | -1 | ? | -8% | -10
CN(/N=C/c1cccc(Br)c1)C1=NS(=O)(=O)c2ccccc21 | -1 | -16%[46.1 µM] | -21%[46.1 µM] | -13
Cc1c(NC(=O)CSc2nnc(C(C)N(C)C)n2-c2ccccc2)c(=O)n(-c2ccccc2)n1C (stereo unspecified) | / | -5% | ? | /
COc1ccc(CCNC(=O)C/C(C)=N/NC(=O)c2ccc(N)cc2)cc1OC | 12* | 19% | 21% | 27
C/C(CC(=O)Nc1ccc(Br)cc1)=N\NC(=O)Cc1csc(N)n1 | 29* | 14% | 3%[46.1 µM] | 27
CC(=O)OC[C@H]1O[C@@H](n2ncc(=O)[nH]c2=O)[C@H](OC(C)=O)[C@@H]1OC(C)=O | -1 | 0.73µM* | ? | 16
CC1c2ccccc2SC(CCCN(C)C)c2ccccc21 (stereo unspecified) | 7 | ? | 5.2µM* | -4
O=C(/C=C/c1ccc(O)cc1)c1ccc(O)cc1O | 29* | ? | 10µM*! | 34
CCc1ccc(Nc2nnc(SCC(=O)NCCN3C(=O)CSC3=O)s2)cc1 | 40* | ? | 12% | 53*
Cc1ccc(NC(=O)C2CCCN(c3ncnc4onc(C)c34)C2)c(Cl)c1 (stereo unspecified) | / | -11%[46.1 µM] | / | /
CC(=O)c1cnc2nc(SCc3cccc(C)c3)nn2c1C | 9.4* | / | / | 9
CSc1ccc(C2c3[nH]c4ccccc4c3CCN2C(=O)CCc2ccccc2)cc1 (stereo unspecified) | / | 2.5µM* | / | /
O=C(CSc1nnc(-c2ccccc2Cl)o1)N1CCCc2ccccc21 | / | 1%[46.1 µM] | -8%[46.1 µM] | /
CC(C)(C)C(=O)Nc1cc2c3c(c1)CCN3C(=O)CC2 | -2 | / | / | 10
COc1ccc(-c2oc3cc(OC)c(O)c(OC)c3c(=O)c2OC)cc1O | 1 | / | / | -14
CCOc1cccc2sc(Nc3nc4ccc(NC(C)=O)cc4s3)nc12 | 27* | ? | 10µM* | 58*
SMILES | CHX counter | Lassa entry inh | Marburg entry inh | Shiga toxin inh
COCC(C)n1c(C)cc(C(=O)COC(=O)c2nn(C)c(=O)c3ccccc23)c1C (stereo unspecified) | / | 2% | 6% | /
Cc1ccc2c(c1)sc(=NC(=O)C1CC1)n2C | 45* | / | / | 89*
CCC(C(=O)Nc1sc(C(N)=O)c(C)c1C(=O)OC)c1ccccc1 (stereo unspecified) | -3 | / | 13µM* | -7
CC(=O)Nc1ccc(NCc2ccc(C)s2)cc1 | 21* | 3% | 2% | 50*
O=C(O)CCn1cc(/C=C2\SC(=S)NC2=O)c(-c2ccccc2)n1 | -1 | 10%[46.1 µM] | ? | -12
N#Cc1ccccc1NC(=S)NC(=O)c1cccs1 | 31* | / | / | 77*
CCn1c2ccccc2c2cc(NC(=O)CSc3nccc(=O)[nH]3)ccc21 | -2 | -9% | 11% | 27
CCCCOC(=O)Nc1cccc(Cl)c1C | 22* | 34% | 11% | 87*
CO/C(N)=C(\C#N)N=Cc1ccccc1Cl | 21* | -5% | 15%[46.1 µM] | 49
S=C(NCC1CCCO1)n1nnc2ccccc21 (stereo unspecified) | 31* | -2% | 10% | -1
O=C(Nc1nnc(Cc2ccccc2)s1)c1ccccc1 | 17* | 5%[46.1 µM] | ? | 39*
COc1ccc(/C=N\NC(=O)c2ccccc2Cl)cc1COc1c(F)c(F)c(F)c(F)c1F | 15 | ? | ? | 16
CC(C)c1ccc(/C=C2\SC(=O)N(CC(=O)NCCCn3ccnc3)C2=O)cc1 | 39* | / | / | 69*
CCCOc1ccc(OCCSc2ncccn2)cc1 | 44* | ? | -24%[46.1 µM] | 81*
CCOc1ccc(C(=O)Nc2cc(-c3nc4ccccc4[nH]3)ccc2Cl)cc1[N+](=O)[O-] | 27* | ? | 8.9µM* | -4
CCc1ccc(NC(=O)N(CCN2CCOCC2)Cc2ccc3c(c2)CCCN3CC)cc1 | 25* | -28% | ? | 37
